Source: PubChem BioAssay
Compounds with a hit are over-represented: about 11% of the library has one in this group of screens.
L3MBTL1 inh: qHTS Assay for the Inhibitors of L3MBTL1. Lethal(3)malignant brain tumor-like protein 1 (Homo sapiens), Q9Y468. AlphaScreen L3MBTL1–H3K9me1 peptide binding. Potency, µM (top dose mostly 57.1 µM), most hits filed as inhibitors. 230,000 compounds, 0.66% hits. AID 485360, 2010; also: nearly all actives have a fitted effect of over 60% in size
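Read-out is AlphaScreen signal from streptavidin donor and nickel chelate acceptor beads (10 ug/mL final each) bridging L3MBTL1 (50 nM) and biotinylated K9-monomethylated H3(1-15) peptide (75 nM), after 30 min compound exposure at room temperature.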
BAZ2B block: qHTS Assay for Inhibitors of BAZ2B; AlphaScreen BAZ2B-H3K14Ac peptide displacement; Potency, µM (doses to about 114 µM), actives largely listed as inhibitors; 360,000 compounds, 4.4% hits; Bromodomain adjacent to zinc finger domain protein 2B (Homo sapiens), Q9UIF8; also: nearly all actives have a fitted effect of over 60% in size
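Protein-peptide AlphaScreen: BAZ2B 50 nM, b-H3K14Ac 50 nM, 1x PBS pH 7.4 + 0.01% Tween-20. Preincubation 30 min RT; cpd 30 min RT (top 110 uM); beads 20 min RT, light-protected.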
HP1b binding inh: HTS for Inhibitors of HP1-beta Chromodomain Interactions with Methylated Histone Tails | Chromobox protein homolog 1 (Homo sapiens), P83916 | AlphaScreen HP1-beta / biotin-H3K9me3 peptide binding | Potency, µM (highest dose often 114 µM), most hits filed as inhibitors | 390,000 compounds, 0.56% hits; also: nearly all actives have a fitted effect of over 70% in size
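Compound inhibition of the preformed complex between 50 nM HP1-beta and 50 nM biotinylated H3K9me3 peptide was read by AlphaScreen. Buffer was PBS pH 7.4 with 0.01% Tween-20. Incubations ran 30 min at room temperature, with 10 ug/mL donor/acceptor beads.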
JMJD2A Tudor: qHTS Assay for Inhibitors of JMJD2A-Tudor Domain; AlphaScreen JMJD2A-Tudor / H3K4me3 peptide binding; Potency, µM (highest dose often 114 µM), actives largely listed as inhibitors; 390,000 compounds, 4.4% hits; AID 504339, 2011; also: nearly all actives have a fitted effect of over 50% in size
G9a inh: qHTS Assay for Inhibitors of Histone Lysine Methyltransferase G9a; 350,000 compounds, 8.8% hits; G9a H3K9 monomethylation, AlphaScreen, 2 h; Histone-lysine N-methyltransferase EHMT2 (Homo sapiens), Q96KQ7; AID 504332, 2011; Potency, µM (titrated, usually from 102 µM), most hits filed as inhibitors; also: nearly all actives have a fitted effect of over 75% in size
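Quantitative HTS format: methyltransferase activity on a biotin-tagged H3K9 peptide is measured by AlphaScreen, using a rabbit anti-monomethyl-H3K9 antibody with streptavidin donor and anti-IgG acceptor beads. Final levels are 20 nM enzyme, 500 nM peptide, 20 uM SAM; 2 h RT.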
Hits are given with their value; - = inactive; ? = inconclusive; . = no result shown; [ ] = remark or other dose. Calls follow the shape of the dose curve; as a rule, active = well fitted inhibition curve with a large enough effect; inconclusive = small, poorly fitted or top-dose-only effect; inactive = no such curve, though single readings can be large or run the other way.

SMILES	L3MBTL1 inh	BAZ2B block	HP1b binding inh	JMJD2A Tudor	G9a inh
OC(COc1cccc2ccccc12)CN1CCN(c2ccccc2)CC1 (stereo not given)	.	?	-	50µM	50µM
COCCNc1oc(Cc2cccc3ccccc23)nc1C#N	-	?	-	-	79µM
COc1cc(CN2CCC(C(=O)N3CCN(c4ccccc4F)CC3)CC2)cc(OC)c1OC	.	50µM	?	2.5µM	25µM
Cc1nnc(N/N=C/c2ccc([N+](=O)[O-])cc2)n1N	?	?	-	-	-
C=CCN1C(=O)S/C(=C/c2ccc(Sc3nc4ccccc4[nH]3)o2)C1=O	-	-	-	-	2µM
CSc1nsc(SC)c1C(=O)O	?	-	-	-	45µM
CC(=O)N(C)c1ccc(N2CCOCC2)c2c1C(=O)c1ccccc1C2=O	.	.	?	-	.
COCCN1C(=O)C(O)=C(C(=O)c2cccs2)C1c1ccccc1 (stereo not given)	-	-	-	-	18µM
C=CCOc1cccc(C2C(C(=O)c3ccco3)=C(O)C(=O)N2Cc2cccnc2)c1 (stereo not given)	.	-	-	-	32µM
Cc1ccc(C)c2nc3sc(C(=O)O)cc3cc12	?	-	-	-	40µM
O=C(NCc1nnc(-c2nc3ccccc3[nH]2)o1)C1CCCCC1	.	.	.	-	.
CCOc1ccc(C2C(C(=O)c3ccc(C)o3)=C(O)C(=O)N2c2nc(C)c(C(=O)OC)s2)cc1 (stereo not given)	.	-	-	?	10µM
O=C1C(N2CCOCC2)=C(n2nnc3ccccc32)C(=O)c2ccccc21	.	10µM	?	-[11.4 µM]	40µM
COc1ccc(-c2nnc(SCC(=O)N(C)C3CCCCC3)o2)cc1OC	.	-	-	-	-
COc1ccc(CC(=O)NCc2ccc3c(c2)CCN3C(=O)c2ccccc2)cc1OC	.	-	-	-	-
Cc1ccc(N2CC(NC(=O)C(=O)c3c(C)[nH]c4ccccc34)CC2=O)cc1 (stereo not given)	-	-	-	-	-
CCCCCCCCCCCCCCCC(=O)OC[C@H](O)[C@H]1OC[C@@H](O)[C@@H]1O	.	.	.	.	-[12.7 µM]
Cc1ccccc1N1C(=O)CC(N(O)c2ccccc2)C1=O (stereo not given)	-	-	-	-	?
COc1ccc(CN2CCN(C(=O)CC(C)C)CC2)cc1Br	-	?	-	79µM	10µM
O=C(CCNC(=O)c1ccc([N+](=O)[O-])cc1)Nc1ccc(F)cc1F	.	-	-	-	-[2.33 µM]
S=c1[nH]nc(-c2ccncc2)n1/N=C/C=C/c1ccco1	18µM	50µM	-	8.9µM	-
CCCCCCCCCCC[N+](C)(C)CC/C=C1/c2ccccc2Sc2ccc(Cl)cc21	.	-	-	?	35µM
Cc1ccccc1Cn1cc(NC(=O)c2cc(C3CC3)on2)cn1	-	?	-	-	40µM
CCOc1ccc(S(=O)(=O)N(C)CC(=O)NCc2ccco2)cc1	.	-	-	-	-
NS(=O)(=O)c1ccc(CNC(=S)NC2CC2)cc1	-	?	-	-	28µM
CC(CN1CCN(Cc2ccccc2)CC1)c1ccccc1 (stereo not given)	-[2.29 µM]	-	-	89µM	-[0.501 µM]
Cc1sc(NC(=O)CSc2nnc(N)s2)c(C#N)c1C	.	-	-	-	-
C#CCOCCOCCOCCNc1nc(N2CCN(C(=O)[C@H](CCCN=C(N)N)n3cc(C(N)[C@H](C)CC)nn3)CC2)nc(N2CCN(C(=O)[C@H](CCCN=C(N)N)n3cc(C(N)[C@@H](C)CC)nn3)CC2)n1 (stereo not given in full)	-	.	-	79.4µM	.
O=c1[nH]c2cc3c(cc2cc1CN(Cc1cccnc1)Cc1nnnn1Cc1ccco1)OCCO3	.	?	-	?	?
